For two compounds, luciferase reporter transactivation results are on record in the supplement of paper PMC11402862.

The test system of the assay is PPARalpha LBD (GAL4 fusion). Put plainly: luciferase reporter transactivation, fold of solvent control; higher = stronger receptor activation. To be noted: HEK293T, exposure time: 24 h. On the procedure:
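HEK293T cells were transiently transfected with a GAL4-DBD fused to the ligand-binding domain of a human nuclear receptor (PPARα, PPARγ, PPARδ, FXR, LXRα, PXR, RARα or CAR), the GAL4-(UAS)5-TK firefly luciferase reporter and a Renilla luciferase normalisation plasmid. Cells were exposed to compound for 24 h in 0.5% DMSO. Firefly/Renilla luciferase was expressed as fold of the solvent control (=1). Values are the mean of 2-3 biological replicates; receptor agonists were used as positive controls.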

The structures appear in SMILES notation.

The compound `NS(=O)(=O)C(F)(F)C(F)(F)C(F)(F)C(F)(F)C(F)(F)C(F)(F)C(F)(F)C(F)(F)F` [perfluorooctane sulfonamide] had a luciferase reporter transactivation (concentration: 1 µM) of 0.788; a luciferase reporter transactivation (concentration: 2.5 µM) of 0.548; a luciferase reporter transactivation (concentration: 5 µM) of 0.904; a luciferase reporter transactivation (concentration: 10 µM) of 0.796; a luciferase reporter transactivation (concentration: 100 µM) of 1.2.
As to `O=C(O)C(F)(F)C(F)(F)F` [perfluoropropanoic acid], the luciferase reporter transactivation (concentration: 1 µM) came out at 1.08; the luciferase reporter transactivation (concentration: 5 µM) was 1.01; the luciferase reporter transactivation (concentration: 10 µM) amounted to 1.07; the luciferase reporter transactivation (concentration: 25 µM) came to 1.03; the luciferase reporter transactivation (concentration: 50 µM) is 1.12; the luciferase reporter transactivation (concentration: 100 µM) was determined as 1.78. Moreover, the luciferase reporter transactivation reads like this: (concentration: 250 µM) 1.42; (concentration: 500 µM) 1.98.
